Sa growth 42C = S. aureus growth inhibition at 42 and 30 °C, primary screen, LtaS inhibitor project, RN4220, two temperatures; OD600, 20 h, 42 °C; stronger effect = lower value; relative growth, % (no concentration beside the values); 170,000 compounds, 0.53% hits; AID 720641, 2013;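 active = relative growth at most 50% at the other temperature and 20+ points below 30 °C, or under 10% at both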
Sa helicase inh = inhibitors of S. aureus replicative helicase, primary screen, biochemical, fluorescence unwinding readout; 120,000 compounds, 0.05% hits; purified S. aureus helicase, fluorescence unwinding assay; replicative DNA helicase (DnaC/DnaB), Staphylococcus aureus; inhibition, % (test concentration not listed); AID 485395, 2010; in the data active = inhibition above about 25%, passing the limit was not always enough;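 also: 0% = mean of negative control wells and 100% = mean of positive control wells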
Starred values were filed as active, the others as inactive; nt = no result given. The sample as a whole holds a higher share of hits than the screen did.

SMILES	Sa growth 42C	Sa helicase inh
COc1cc(C(=O)N2CCN(Cc3ccccc3)CC2)cc(CN2C(=O)c3ccccc3C2=O)c1OC	106.7	-10.0
Cc1ccc2c(Cl)cc(Cl)c(OCC(=O)NCc3ccco3)c2n1	-1.6*	-2.0
CCOC(=O)CC(=N)N	84.0	63.0*
Cc1cc2[nH]c(=O)c(=O)[nH]c2cc1S(=O)(=O)N(CC(C)C)CC(C)C	91.1	3.0
COc1ccc(C(=O)NCCc2nc3ccccc3n2C)cc1OC	nt	-8.0
CCc1ccc2oc(-c3ccccc3)cc(=NCc3cccnc3)c2c1	96.4	48.0*
O=C1CN(/N=C/c2ccc([N+](=O)[O-])o2)C(=O)N1	13.3	nt
Cc1ccc(O)c(-c2cc(C(F)(F)F)no2)c1	0.2*	6.0
Cc1cc(N=NC(=O)c2ccccc2)ccc1O	0.6*	22.0
C=C(C)Cn1c(C2CC(=O)N(c3cc(OC)ccc3OC)C2)nc2ccccc21 (centres undefined)	nt	-18.0
Cc1ccc(-c2cc(-c3ccccc3)no2)c(O)c1	98.1	8.0
CCC(=O)n1ccc(C(=O)N2CCOCC2)n1	121.0	-2.0
Cc1nccn1CC(=O)N1c2ccccc2Sc2ccccc21	-0.3*	6.0
Cn1ccnc1SC(=O)N1c2ccccc2Sc2ccccc21	117.5	2.0
CC(=O)N(c1nccs1)C1CCCCC1	93.3	12.0
Cn1cnnc1Sc1ccc(Cl)cc1NC(=O)c1cc2ccccc2o1	100.7	-9.0
COc1ccc(-c2nn(C)c3sc(C(=O)NCCCN4CCOCC4)cc23)cc1OC	133.8	32.0
Clc1cccc(NCc2cccc3c2CN(CC2CCCO2)C3)c1 (centres undefined)	100.2	0.0
CCOC(NC(=O)c1ccccc1)(C(F)(F)F)C(F)(F)F	113.9	nt
CO[C@H]1/C=C/O[C@@]2(C)Oc3c(C)c(O)c4c(O)c(c(/C=N/N5CCN(C)CC5)c(O)c4c3C2=O)NC(=O)/C(C)=C\C=C\[C@H](C)[C@H](O)[C@@H](C)[C@@H](O)[C@@H](C)[C@H](OC(C)=O)[C@@H]1C	1.6*	nt
CCOC(=O)N=c1oc2cc(Cl)c(Cl)cc2o1	57.1	12.0
Cc1ccccc1Cn1nnc2c(=O)[nH]c(C3CCN(C(=O)c4ccc(F)cc4)CC3)nc21	19.4	nt
COc1ccc(C(c2c(C)[nH]c3ccccc23)N2CCOCC2)cc1 (centres undefined)	1.3*	15.0
CCc1ccccc1NC(=O)C1CCCN(c2ncnc3c2nc2n3CCCCC2)C1 (centres undefined)	117.7	6.0
CN(C)c1ccc(/C=N/n2cnnc2)cc1	89.4	-23.0
SMILES	Sa growth 42C	Sa helicase inh
O=S(=O)(c1ccc2c(c1)CCCN2)N1CCCCC1	100.6	-12.0
CCCCCn1c(=O)c2ccccc2n2c(Cn3cc(S(=O)(=O)N4CCCC4)ccc3=O)nnc12	79.3	19.0
Cc1ccccc1-c1noc(-c2nnn(-c3ccc(C(F)(F)F)c(Cl)c3)c2N)n1	99.5	-25.0
NC(N)=NC(N)=Nc1ccccc1C(F)(F)F	103.8	7.0
O=C(CSc1ncccc1C(=O)O)NC1CCCc2ccccc21 (centres undefined)	92.8	-2.0
Cc1cccc(Cn2nnc3c(=O)[nH]c(C4CCN(C(=O)c5ccc(F)cc5)CC4)nc32)c1	2.7*	nt
CCCN=c1cc(-c2ccccc2)oc2ccc(C)cc12	109.0	65.0*
Cc1nccc(-c2cccc(N/N=C(\C#N)S(=O)(=O)c3ccccn3)c2)n1	94.6	0.0
CN1CCN(C(=O)Cn2nc(-c3ccccc3)c3ccccc3c2=O)CC1	91.2	3.0
c1ccc(CN=C2CCc3ccccc3N2)cc1	108.3	-1.0
Cc1nc2ccccc2n1CCc1nc2c3ccccc3nc(=S)n2[nH]1	106.0	-6.0
Cc1cc(C)cc(-n2cnc3ccccc3c2=O)c1	101.4	2.0
CCOc1ccc2[nH]c(=S)c(C#N)cc2c1	94.6	5.0
CC(C)c1ccc(OC(=O)c2cc(-c3ccc4c(c3)OCCO4)on2)cc1	82.7	nt
CO/N=C(\C(=O)N[C@@H]1C(=O)N2C(C(=O)O)=C(COC(C)=O)CS[C@H]12)c1csc(N)n1	-0.8*	nt
N#CC(C#N)=NNc1ccc(F)cc1C(F)(F)F	-0.7*	-9.0
Oc1cc2c(cc1C(c1ccc(C(F)(F)F)cc1)N1CCN(c3ccccc3)CC1)OCO2 (centres undefined)	-0.7*	0.0
CN=Cc1cc(-c2ccccc2)n(C)c1S	75.0	9.0
CC(=O)Nc1cc(-c2ccc(Br)cc2)nn1Cc1ccc(Cl)cc1	94.0	15.0
CCOC(NC(=O)Nc1ccc(Br)cc1)(C(F)(F)F)C(F)(F)F	-0.7*	nt
FC(F)(F)c1cc(NC(=S)NC2CCCCC2)cc(C(F)(F)F)c1	7.4*	nt
O=C(NCCc1ccccc1)c1ccc(CS(=O)Cc2cccc(Cl)c2)o1 (centres undefined)	86.4	2.0
C[N+]1(CC(=O)OC2CCCCCCCCCCC2)CCCC1	19.9*	13.0
CCC1=C(C(=O)OC)C(c2cccc(O)c2)n2ncnc2N1 (centres undefined)	116.2	11.0
N#C/C(=N\Nc1ccc(F)cc1)C(=O)NCC1CCCO1 (centres undefined)	93.3	-15.0
O=C(CSc1nnc(-c2ccccc2F)o1)Nc1ccc(S(=O)(=O)NC2=NCCCCC2)cc1	95.9	13.0

High-throughput results deposited in PubChem BioAssay by ICCB-Longwood Screening Facility, Harvard Medical School.
